Measurements reported in PubChem BioAssay (Tox21).
A number with no mark means an inactive call. Records with an inconclusive call do not appear. Where a call stands in place of a potency, no number is given. The source made the active and inactive calls. Unless noted, calls follow the shape of the dose curve; as a rule, active = well fitted curve in the direction sought with a large enough effect in the repeat runs; inconclusive = weak or mixed curves; inactive = no such curve, though single readings can be large; an effect the other way counts as inactive or inconclusive.

Assays:
[1] = qHTS assay to identify small molecule agonists of the androgen receptor (AR) signaling pathway in the presence of an antagonist - cell viability counter screen (AID 1259379); also: nearly all actives have a fitted effect of over 25% in size; also: potency is read from the fitted curve at half-maximal effect
Method in brief: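 Fluorescence from CellTiter-Fluor, added after 15 hr and read 1 hr later, gave cell viability. Cells were MDA-kb2 exposed to compounds (15 concentrations) in the presence of 3.0uM nilutamide at 37C, 0% CO2.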

[2] = qHTS assay to identify small molecule agonists of the estrogen receptor beta (ER-beta) signaling pathway - cell viability counter screen (AID 1259380); also: nearly all actives have a fitted effect of over 30% in size; also: potency is read from the fitted curve at half-maximal effect
Method in brief: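 Same-well viability counter screen. Cells: ER-beta-UAS-bla HEK293T, plated 6 hr before compound, in 2% charcoal-stripped FBS. Compound exposure 16 hr, 37C; viability by CellTiter-Glo luminescence after 30 min at room temperature.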

[3] = qHTS assay to identify small molecule antagonists of the estrogen receptor beta (ER-beta) signaling pathway - cell viability counter screen (AID 1259382);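 also: HEK293T cells carrying ER-beta-UAS-bla reporter stimulated with estradiol; series mostly up to about 92 µM; nearly all actives have a fitted effect of over 55% in size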
Method in brief: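 Following a 6 hr plating period, HEK293T cells carrying a UAS-driven beta-lactamase reporter under ER-beta control received compounds and 1nM E2 (final). After 16 hr at 37C and 2 hr substrate loading, CellTiter-Glo luminescence indicated viability.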

[4] = qHTS assay to identify small molecule agonists or antagonists of the thyroid stimulating hormone receptor (TSHR) signaling pathway - wild type cell line counter screen (AID 1259384; calls by dose curve)
Method in brief: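 Wild-type Hek293 cells, 800/well, 18 h at 37C, then compound with Ro20-1724 for 30 min RT. cAMP by HTRF (cAMP-d2/anti-cAMP cryptate), 1 h RT, fluorescence read. 15 concentrations, triplicates.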

[5] = target: Thyrotropin receptor (Homo sapiens) (UniProt P16473); assay: qHTS assay to identify small molecule antagonists of the thyroid stimulating hormone receptor (TSHR) signaling pathway (AID 1259385; calls by dose curve; also: nearly all actives have a fitted effect of over 20% in size; also: potency is read from the fitted curve at half-maximal effect)
Chain of Thyrotropin receptor (Homo sapiens) (P16473 whole entry, looked up): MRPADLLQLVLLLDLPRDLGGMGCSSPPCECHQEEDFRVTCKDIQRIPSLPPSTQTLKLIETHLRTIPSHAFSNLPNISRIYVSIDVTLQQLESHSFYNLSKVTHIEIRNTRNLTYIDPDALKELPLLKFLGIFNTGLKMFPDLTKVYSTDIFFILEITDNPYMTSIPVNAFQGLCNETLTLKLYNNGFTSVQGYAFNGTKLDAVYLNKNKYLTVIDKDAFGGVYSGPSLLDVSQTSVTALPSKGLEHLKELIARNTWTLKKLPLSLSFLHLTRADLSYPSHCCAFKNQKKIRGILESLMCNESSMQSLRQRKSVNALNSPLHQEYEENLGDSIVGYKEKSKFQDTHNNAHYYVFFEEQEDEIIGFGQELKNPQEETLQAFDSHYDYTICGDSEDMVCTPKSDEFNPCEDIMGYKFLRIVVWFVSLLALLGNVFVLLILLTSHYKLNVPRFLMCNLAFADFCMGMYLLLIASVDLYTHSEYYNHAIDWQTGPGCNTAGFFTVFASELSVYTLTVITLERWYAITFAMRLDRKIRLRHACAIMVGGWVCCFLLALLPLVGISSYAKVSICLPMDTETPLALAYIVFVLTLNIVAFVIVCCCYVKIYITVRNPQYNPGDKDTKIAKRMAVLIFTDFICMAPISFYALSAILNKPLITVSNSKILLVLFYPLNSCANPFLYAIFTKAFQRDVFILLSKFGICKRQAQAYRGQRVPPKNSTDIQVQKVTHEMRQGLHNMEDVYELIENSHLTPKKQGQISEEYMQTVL
Method in brief: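 TSHR-HEK293 cells (800/well) plated 18 h, then compounds with Ro20-1724 and TSH at 1.5 ng/mL final, 30 min at room temperature. cAMP quantified by HTRF (cAMP-d2/anti-cAMP-cryptate, 1 h); 15 concentrations in triplicate.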

[6] = qHTS assay to identify small molecule agonists of the estrogen receptor alpha (ER-alpha) signaling pathway in the presence of an antagonist - cell viability counter screen (AID 1259386);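 also: cells exposed to compounds for 22 h at 37 °C before the viability read; nearly all actives have a fitted effect of over 30% in size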; also: potency is read from the fitted curve at half-maximal effect
Method in brief: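 Cells are starved of estrogens for 5 days in charcoal-stripped serum, seeded for 24hr and co-treated with ICI-182,780 (10.0nM final) and test compounds. After 22hr at 37C, viability is read as CellTiter-Fluor fluorescence.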

[7] = target: Progesterone receptor (Homo sapiens) (UniProt P06401); assay: qHTS assay to identify small molecule agonists of the progesterone receptor (PR) signaling pathway (AID 1346784; calls by dose curve; also: nearly all actives have a fitted effect of over 30% in size)
Chain of Progesterone receptor (Homo sapiens) (P06401 whole entry, looked up): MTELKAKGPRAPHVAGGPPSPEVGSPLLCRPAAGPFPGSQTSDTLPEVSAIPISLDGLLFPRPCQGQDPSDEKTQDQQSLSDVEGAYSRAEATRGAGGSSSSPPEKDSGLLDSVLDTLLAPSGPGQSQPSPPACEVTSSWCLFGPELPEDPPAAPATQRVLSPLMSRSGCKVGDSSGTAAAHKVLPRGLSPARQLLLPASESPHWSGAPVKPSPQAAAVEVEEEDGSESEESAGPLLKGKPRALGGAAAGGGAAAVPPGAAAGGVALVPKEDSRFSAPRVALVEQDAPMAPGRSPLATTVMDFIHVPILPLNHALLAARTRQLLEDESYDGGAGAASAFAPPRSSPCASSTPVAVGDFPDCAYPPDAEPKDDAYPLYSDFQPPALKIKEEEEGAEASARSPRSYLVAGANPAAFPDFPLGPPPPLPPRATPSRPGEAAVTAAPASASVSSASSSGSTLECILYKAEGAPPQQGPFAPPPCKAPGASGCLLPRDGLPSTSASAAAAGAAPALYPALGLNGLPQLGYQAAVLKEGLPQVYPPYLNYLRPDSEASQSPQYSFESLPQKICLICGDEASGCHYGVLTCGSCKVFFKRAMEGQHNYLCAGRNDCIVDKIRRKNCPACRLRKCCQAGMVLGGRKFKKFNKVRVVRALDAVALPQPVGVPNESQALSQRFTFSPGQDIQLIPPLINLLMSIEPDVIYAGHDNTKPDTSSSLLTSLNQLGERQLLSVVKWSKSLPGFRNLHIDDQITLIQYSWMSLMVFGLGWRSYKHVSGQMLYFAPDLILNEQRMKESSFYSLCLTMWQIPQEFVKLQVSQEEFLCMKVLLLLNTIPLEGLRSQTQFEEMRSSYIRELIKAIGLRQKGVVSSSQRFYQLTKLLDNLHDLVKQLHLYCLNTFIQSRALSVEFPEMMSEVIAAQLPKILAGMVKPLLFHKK
Method in brief: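 The screen uses PR-UAS-bla HEK 293T cells in charcoal-stripped serum (2%). Compounds are applied for 16 hr at 37C after a 6 hr pre-incubation, and reporter activity is detected with a FRET beta-lactamase substrate after 2 hr at room temperature.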

[8] = target: Progesterone receptor (Homo sapiens) (UniProt P06401); assay: qHTS assay to identify small molecule antagonists of the progesterone receptor (PR) signaling pathway (AID 1346795; active = well fitted inhibition curve with a large enough effect in the signal ratio in the repeat runs, not every such curve was filed as active; the % refers to the signal ratio; also: potency is read from the fitted curve at half-maximal effect)
Method in brief: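 After 6 hr plating at 37C in 2% stripped-serum medium, PR-UAS-bla HEK293T cells got compounds, then 1 nM R5020. Sixteen hours later, LiveBLAzer substrate was applied for 2 hr at room temperature and fluorescence was recorded.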

[9] = qHTS assay to identify small molecule antagonists of the progesterone receptor (PR) signaling pathway - cell viability counter screen (AID 1346798); also: nearly all actives have a fitted effect of over 50% in size; also: potency is read from the fitted curve at half-maximal effect
Method in brief: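 Viability was determined by ATP-based luminescence (CellTiter-Glo) in PR-UAS-bla HEK293T cells cultured in 2% charcoal-stripped serum and incubated 16 hr with compounds under R5020 stimulation.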

[10] = qHTS assay to identify small molecule agonists of the progesterone receptor (PR) signaling pathway - cell viability counter screen (AID 1346799; calls by dose curve; also: nearly all actives have a fitted effect of over 45% in size)
Method in brief: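 Viability was scored by ATP luminescence (CellTiter-Glo, 30 min, room temperature) in the same wells used for the reporter readout, after 16 hr compound exposure of PR-UAS-bla HEK293T cells.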

[11] = qHTS assay to identify small molecule antagonists of the TGF-beta/Smad signaling pathway - cell viability counter screen (AID 1346824); also: nearly all actives have a fitted effect of over 50% in size
Method in brief: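 SBE-bla HEK 293T cells, incubated overnight, then compound plus 0.25 ng/mL TGF-beta1 (stock added) for 5 hr at 37 C. Viability was read in the same wells by CellTiter-Glo luminescence after 30 min at room temperature.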

[12] = qHTS assay to identify small molecule agonists of the TGF-beta/Smad signaling pathway (AID 1346859; active = well fitted activation curve with a large enough effect in the signal ratio in the repeat runs, not every such curve was filed as active; the % refers to the signal ratio; also: series mostly up to about 77 µM)
Method in brief: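 Dual-wavelength fluorescence (460/530 nm emission) quantified beta-lactamase expression under the Smad binding element in HEK 293T cells following 5 hr compound treatment at 37 C.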

[13] = target: Thyrotropin-releasing hormone receptor (Homo sapiens) (UniProt P34981); assay: qHTS assay to identify small molecule antagonists of the thyrotropin-releasing hormone receptor (TRHR) signaling pathway (AID 1346877; active = well fitted inhibition curve with a large enough effect in the repeat runs, not every such curve was filed as active; also: series mostly up to about 51 µM)
Chain of Thyrotropin-releasing hormone receptor (Homo sapiens) (P34981 whole entry, looked up): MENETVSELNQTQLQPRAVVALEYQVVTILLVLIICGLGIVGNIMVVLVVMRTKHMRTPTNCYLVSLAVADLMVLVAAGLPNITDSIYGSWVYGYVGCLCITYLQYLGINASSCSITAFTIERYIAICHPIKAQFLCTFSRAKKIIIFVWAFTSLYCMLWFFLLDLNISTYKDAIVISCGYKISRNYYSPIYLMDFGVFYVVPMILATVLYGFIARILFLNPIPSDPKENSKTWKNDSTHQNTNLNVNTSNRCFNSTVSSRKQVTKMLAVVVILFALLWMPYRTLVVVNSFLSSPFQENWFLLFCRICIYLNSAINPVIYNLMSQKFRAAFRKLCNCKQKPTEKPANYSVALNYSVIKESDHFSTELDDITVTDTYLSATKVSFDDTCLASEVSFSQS
Method in brief: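 Cells (TRHR-HEK293) are plated and kept 18 h at 37 °C/5% CO2. A calcium-sensitive dye is added for 2 h, compound follows for 5 min at room temperature, and TRH is then given at 1 nM final.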

[14] = target: Thyrotropin-releasing hormone receptor (Homo sapiens) (UniProt P34981); assay: qHTS assay to identify small molecule agonists of the thyrotropin-releasing hormone receptor (TRHR) signaling pathway (AID 1346891; calls by dose curve;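 also: HEK293 cells expressing TRHR with calcium dye readout; series mostly up to about 58 µM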)
Method in brief: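 Kinetic fluorescence (3 min, 1 s intervals) reported intracellular calcium after compound transfer onto TRHR-Hek293 cells pre-loaded with dye for 2 h at 37 °C.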

[15] = Caspase-3/7 induction in HepG2 cells by small molecules, qHTS assay (AID 1346978); also: nearly all actives have a fitted effect of over 15% in size; also: potency is read from the fitted curve at half-maximal effect
Method in brief: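 Wild-type HepG2 cells, 2,000/well, settled 5 hr at 37 C and 5% CO2, then compound-treated for 17 hr; caspase-3/7 activity read by luminescent Caspase-Glo 3/7 after 30 min at room temperature.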

[16] = Caspase-3/7 induction in CHO-K1 cells by small molecules, qHTS cell viability counter screen (AID 1346979); also: nearly all actives have a fitted effect of over 35% in size; also: potency is read from the fitted curve at half-maximal effect
Method in brief: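 Seeding: 1,500 CHO-K1 cells/well. Rest: 5hr, 37C. Treatment: compounds in DMSO, 16hr. Read: CellTiter-Fluor, 1hr, fluorescence.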

[17] = qHTS assay to identify small molecule agonists of the TGF-beta/Smad signaling pathway - cell viability counter screen (AID 1346829); also: nearly all actives have a fitted effect of over 45% in size; also: potency is read from the fitted curve at half-maximal effect
Method in brief: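 Same-well cytotoxicity: CellTiter-Glo added after the 2 hr room-temperature beta-lactamase substrate step, luminescence measured 30 min later; cells had 5 hr of compound at 37 C.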

[18] = target: Estrogen receptor (Homo sapiens) (UniProt P03372); assay: qHTS assay to identify small molecule agonists of the estrogen receptor alpha (ER-alpha) signaling pathway in the presence of an antagonist (AID 1259383; calls by dose curve; also: top concentration of the series differs between compounds; nearly all actives have a fitted effect of over 15% in size)
Chain of Estrogen receptor (Homo sapiens) (P03372 whole entry, looked up): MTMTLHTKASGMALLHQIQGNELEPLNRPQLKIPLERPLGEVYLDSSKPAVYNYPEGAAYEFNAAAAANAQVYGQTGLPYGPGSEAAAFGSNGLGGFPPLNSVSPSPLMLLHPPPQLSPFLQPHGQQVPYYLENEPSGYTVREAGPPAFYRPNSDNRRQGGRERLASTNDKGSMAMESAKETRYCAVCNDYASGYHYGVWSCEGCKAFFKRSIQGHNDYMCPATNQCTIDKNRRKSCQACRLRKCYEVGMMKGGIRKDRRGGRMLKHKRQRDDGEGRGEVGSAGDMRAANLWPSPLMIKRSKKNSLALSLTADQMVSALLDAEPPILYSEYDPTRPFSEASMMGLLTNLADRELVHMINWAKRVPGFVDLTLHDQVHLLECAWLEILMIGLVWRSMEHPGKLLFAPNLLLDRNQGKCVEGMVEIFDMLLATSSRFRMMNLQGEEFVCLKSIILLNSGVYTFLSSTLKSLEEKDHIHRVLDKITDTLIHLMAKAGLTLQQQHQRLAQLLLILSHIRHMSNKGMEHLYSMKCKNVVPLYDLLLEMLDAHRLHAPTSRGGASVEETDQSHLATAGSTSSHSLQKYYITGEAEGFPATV
Method in brief: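 Cells are hormone-deprived for 5 days (charcoal-stripped FBS, no phenol red), plated for 24hr, spiked with 10.0nM ICI-182,780, then dosed at 15 concentrations. After 22hr at 37C, ONE-Glo luminescence reports ERE-luciferase activity.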

[19] = Human pregnane X receptor (PXR) small molecule agonists, qHTS cell viability counter screen (AID 1346977); also: nearly all actives have a fitted effect of over 50% in size; also: potency is read from the fitted curve at half-maximal effect
Method in brief: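 HepG2 cells stably carrying the PXR-Luc reporter are cultured with 5% charcoal-stripped FBS and treated with compounds for 24hr. CellTiter-Fluor is added at 23hr and fluorescence is read after 1hr.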

[20] = target: Androgen receptor (Homo sapiens) (UniProt P10275); assay: qHTS assay to identify small molecule agonists of the androgen receptor (AR) signaling pathway in the presence of an antagonist (AID 1259381; calls by dose curve; also: nearly all actives have a fitted effect of over 15% in size)
Chain of Androgen receptor (Homo sapiens) (P10275 whole entry, looked up): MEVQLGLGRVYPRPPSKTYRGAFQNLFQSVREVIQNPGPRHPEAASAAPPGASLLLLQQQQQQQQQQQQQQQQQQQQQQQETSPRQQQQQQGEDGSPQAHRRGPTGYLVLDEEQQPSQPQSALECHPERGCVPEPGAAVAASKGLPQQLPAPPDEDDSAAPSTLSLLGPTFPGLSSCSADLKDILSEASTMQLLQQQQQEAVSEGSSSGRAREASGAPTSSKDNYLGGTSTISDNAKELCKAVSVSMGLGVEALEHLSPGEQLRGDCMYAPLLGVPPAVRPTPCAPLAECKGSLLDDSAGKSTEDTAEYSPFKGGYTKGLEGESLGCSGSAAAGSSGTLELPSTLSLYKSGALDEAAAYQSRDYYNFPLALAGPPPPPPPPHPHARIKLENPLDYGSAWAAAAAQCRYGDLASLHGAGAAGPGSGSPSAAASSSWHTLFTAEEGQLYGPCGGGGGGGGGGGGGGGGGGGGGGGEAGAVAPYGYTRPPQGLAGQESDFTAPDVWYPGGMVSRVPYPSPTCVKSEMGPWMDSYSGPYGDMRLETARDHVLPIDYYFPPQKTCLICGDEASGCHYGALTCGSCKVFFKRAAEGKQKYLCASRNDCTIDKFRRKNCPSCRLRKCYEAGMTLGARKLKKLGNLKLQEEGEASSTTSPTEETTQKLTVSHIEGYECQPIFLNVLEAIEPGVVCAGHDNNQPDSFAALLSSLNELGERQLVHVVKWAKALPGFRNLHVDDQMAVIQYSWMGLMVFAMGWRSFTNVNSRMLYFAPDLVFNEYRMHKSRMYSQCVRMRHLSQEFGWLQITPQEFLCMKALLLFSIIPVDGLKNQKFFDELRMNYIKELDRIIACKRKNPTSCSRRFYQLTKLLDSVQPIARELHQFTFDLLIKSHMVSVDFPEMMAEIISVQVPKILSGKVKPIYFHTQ
Method in brief: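 Cells are MDA-kb2 (human breast carcinoma, MMTV-luc, AR/GR responsive). Nilutamide is present at 3.0uM final throughout; compounds are added at 15 concentrations and incubated 16hr at 37C before ONE-Glo luminescence detection.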

SMILES | Potency [1] | Potency [2] | Potency [3] | Potency [4] | Potency [5] | Potency [6] | outcome [7] | Potency [8] | Potency [9] | Potency [10] | Potency [11] | outcome [12] | Potency [13] | Potency [14] | Potency [15] | Potency [16] | Potency [17] | Potency [18] | Potency [19] | Potency [20]
c1ccc2cc3c4ccccc4c4ccccc4c3cc2c1 | inactive | inactive | inactive | inactive | inactive | inactive | inactive | inactive | inactive | inactive | inactive | inactive | inactive | inactive | 6.89 µM (active) | 27.4 µM (active) | – | – | – | –
O=[N+]([O-])c1ccc(O)c2ncccc12 | 11.9 µM (active) | 0.944 µM (active) | – | inactive | inactive | 11.9 µM (active) | inactive | 0.531 µM (active) | 0.531 µM (active) | inactive | inactive | inactive | – | – | inactive | 8.41 µM (active) | inactive | – | – | –
CN(C/C=C/c1ccccc1)Cc1cccc2ccccc12 | inactive | – | – | inactive | – | – | inactive | – | inactive | inactive | – | – | inactive | inactive | inactive | inactive | – | inactive | inactive | –
Nc1c(Br)cc([N+](=O)[O-])cc1Br | inactive | inactive | – | – | – | inactive | inactive | – | inactive | inactive | – | – | – | – | inactive | inactive | inactive | inactive | inactive | –
CCCCCCCCCCCCCCCCC(C(=O)O)C(O)(CC(=O)O)C(=O)O (stereo not given) | inactive | – | inactive | inactive | inactive | inactive | inactive | inactive | inactive | inactive | inactive | – | inactive | inactive | inactive | inactive | inactive | inactive | inactive | inactive
Cc1cccc(C)c1C | inactive | inactive | inactive | inactive | inactive | inactive | inactive | – | inactive | inactive | inactive | inactive | inactive | inactive | inactive | inactive | – | – | inactive | –
COc1ccc(OC)c(N=Nc2c(O)ccc3ccccc23)c1 | 24.3 µM (active) | 30.6 µM (active) | – | – | 61.1 µM (active) | 6.11 µM (active) | inactive | inactive | inactive | – | – | inactive | inactive | inactive | inactive | 21.7 µM (active) | 43.6 µM (active) | – | 10.9 µM (active) | –
